RGS4 inh: inhibitors of human regulator of G protein signaling 4; Potency, µM (highest dose often 114 µM), inactives show at the highest dose activity change, negative = inhibition, actives largely listed as inhibitors; AID 504845; P49798; Transcreener GDP fluorescence polarization, RGS4-accelerated GTP hydrolysis; actives 0.039% (n = 390,000); active = well fitted inhibition curve with a large enough effect; inconclusive = small, poorly fitted or top-dose-only effect; inactive = no such curve, though single readings can be large or run the other way; also: potency is read from the fitted curve at half-maximal effect; % is scaled to controls: 0 for no effect and ±100 for the full control effect; nearly all actives have a fitted effect of over 75% in size
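MLSMR compounds (23 nl, pin-transferred) preincubated 10 min at room temperature with a 500nM (2x) first reagent, then RGS4 at 900nM (2x) plus Transcreener GDP mix added; fluorescence polarization (620/688 nm) read before and after 90 min at 30 °C.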
uPA generation: blocks generation of uPA at the cell surface; actives 0.31% (n = 330,000); cell surface uPA generation assay, qHTS; AID 540303; Potency, µM (series often up to 38.3 µM), without a hit: at the top dose activity change, negative = inhibition, usual class: inhibitors; active = well fitted inhibition curve with a large enough effect; inconclusive = small, poorly fitted or top-dose-only effect; inactive = no such curve, though single readings can be large or run the other way; tested in mouse RAW 264.7 cells; also: potency is read from the fitted curve at half-maximal effect; % is scaled to controls: 0 for no effect and ±100 for the full control effect; nearly all actives have a fitted effect of over 55% in size
DRD3 agonist: agonists of human D3 dopamine receptor; P35462; D3R DiscoveRx beta-arrestin cells, luminescence, 90 min; max activation, %; actives 0.58% (n = 410,000); in the data active = max activation above about 30%; also: 0% is about no effect
Target sequence (P35462 whole entry, looked up): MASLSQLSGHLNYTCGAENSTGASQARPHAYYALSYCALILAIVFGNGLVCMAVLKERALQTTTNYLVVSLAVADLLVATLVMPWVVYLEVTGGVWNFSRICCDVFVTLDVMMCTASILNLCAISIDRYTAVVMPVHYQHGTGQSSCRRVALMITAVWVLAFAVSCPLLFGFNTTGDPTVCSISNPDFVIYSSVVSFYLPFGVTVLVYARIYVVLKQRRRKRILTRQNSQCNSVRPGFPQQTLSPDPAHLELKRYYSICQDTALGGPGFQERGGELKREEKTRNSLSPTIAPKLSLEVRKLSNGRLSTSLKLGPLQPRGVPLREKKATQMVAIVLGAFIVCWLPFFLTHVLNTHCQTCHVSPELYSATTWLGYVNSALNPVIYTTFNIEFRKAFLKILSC
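Agonist-mode cell screen: cells plated at 1500/well and incubated overnight at 37 °C, then exposed to library compounds for 90 min at 37 °C. Detection reagent was added for 30–60 min at room temperature, and luminescence was read.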
D3 antag: D3 dopamine receptor (human) antagonism; AID 652054; D3R cells, DiscoveRx beta-arrestin luminescence, antagonist mode; active compounds read low; actives 2.5% (n = 360,000); max response, negative = inhibition, %; in the data active = max response below about -50%; inconclusive = no clear call, values can overlap the other calls; also: % is scaled to controls: 0 for no effect and ±100 for the full control effect
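Cells plated overnight at 1500 cells/well, then exposed to library compounds with dopamine controls for 90 minutes at 37 degrees C. DiscoveRx reagent added for 30–60 minutes at room temperature; luminescence read, quantitative HTS format.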
Numbers without * were called inactive; ? = inconclusive; . = no result shown; [ ] = dose if it differs, or a comment. Only some compounds are listed: those with a hit (about 3.1% of all), similar ones and a draw of the others.

SMILES	RGS4 inh	uPA generation	DRD3 agonist	D3 antag
CCc1ccc(Nc2n[n+](-c3ccccc3)c(-c3c(Cl)cccc3Cl)s2)cc1	-48%	13µM*	-30	-5
CC(=O)Nc1cccc(NC(=O)c2c(-c3ccccc3)c(-c3ccccc3)nn(C)c2=O)c1	-1%	.	0	.
O=C(NCc1ccccc1)C1c2ccccc2OCC(=O)N1Cc1cccnc1 (configuration not stated)	.	.	-5	-61*
Cc1cc(N2CCN(C3CCCCC3)CC2)nc2cccc(O)c12	1%	2%	-10	-84*
Cc1ccc(S(=O)(=O)NCCC2=CCCCC2)cc1	18%	4%	-3	-2
O=c1cccc2n1Cc1cc3ccccc3nc1-2	-7%	7.9µM*	-3	-14
COc1ccc(-c2cn3cccnc3n2)cc1NC(=O)COc1ccccc1	-10%	.	7	.
CN1CCc2c(sc3c2C(=O)NC(c2ccc(-c4ccc(Cl)cc4)o2)N3)C1 (configuration not stated)	-35%	-1%	-25	-81*
CCOC(=O)C(NC(C)=O)C(O)c1ccc([N+](=O)[O-])cc1 (configuration not stated)	1%	2%	0	-5
COc1ccc(CN2CCc3c(c(=O)n4ncc(C(=O)N5CCN(c6ccccc6F)CC5)c4n3C)C2)cc1	2%	.	-2	.
COC(=O)CNC(=O)C1CCCN1C(=O)CNC(=O)OCc1ccccc1 (configuration not stated)	10%	-3%	-4	-15
Cc1ccc(-c2nc3scc(CCNC(=O)c4cccc(Br)c4)n3n2)cc1	-4%	.	13	.
O=C1COc2ccc(C(=O)COC(=O)c3ccccc3F)cc2N1	0%	6%	-1	-51*
COc1ccc(CNC(=O)c2nc(SCc3ccccc3F)ncc2Cl)cc1	23%	.	1	.
CCN(C(=O)c1cc2c(s1)-c1ccccc1OC2)c1cc(Cl)ccc1OC	8%	.	-16	.
COC(=O)CSc1n[nH]c(=S)s1	-28%	-2%	-2	-68*
COc1ccc(-c2cc(C(=O)Nc3ccc(OC)c(OC)c3)[nH]n2)c(C)c1	.	.	-15	-60*
c1ccc2c(c1)CCN(c1nc3ccccc3n3cnnc13)C2	-5%	-29%	4	9
CCc1ccccc1NC(=O)CCn1nc(C)c2c(C)n(-c3ccccc3)nc2c1=O	-25%	.	2	.
CC(C)CNC(=S)NNC(=O)c1csc2c1CCCC2	0%	.	-17	-57*
Cc1ccc(S(=O)(=O)N2CCN(c3nc(-c4cscn4)nc4ccccc34)CC2)cc1	9%	.	.	.
Clc1ccccc1CSc1nc2ccncc2[nH]1	0%	4µM*	-1	4
NC(=O)c1ccsc1NC(=O)c1ccc([N+](=O)[O-])o1	0%	7.1µM*	-8	0
Cc1ccc(C)c(CSc2nc(-c3ccccc3F)nc3c2Cc2c(CO)cnc(C)c2O3)c1	-5%	.	0	.
O=C(/C=C/c1ccccc1)Nc1ccc(CN2CCOCC2)cc1	13%	-14%	2	-7
SMILES	RGS4 inh	uPA generation	DRD3 agonist	D3 antag
CCOCc1c(C(=O)N2CCN(CC(=O)Nc3ccc(F)cc3)CC2)oc2ccccc12	-11%	-6%	-1	9
CCOC(=O)c1c(NC(=O)CSc2nnc(C)c(=O)[nH]2)sc(C)c1-c1ccc(C)cc1	-21%	-5%	0	-19
C=CCn1c(SCc2c(C)noc2C)nc2cc(C(=O)O)ccc2c1=O	-12%	.	36*	8
O=C(O)c1cccc(NC(=S)NC(=O)c2ccc(-c3ccccc3)cc2)c1	-12%	-2%	7	13
COC(=O)c1c(-c2ccc(Cl)cc2)noc1N1CCN(c2cccc(C)c2C)CC1	-5%	.	3	.
CC(C)C(O)(C#CCN1CCCCCC1)c1ccccc1 (configuration not stated)	8%	0%	-10	-60*
C=CC#CC1(O)CC(C)N(C)CC1C (configuration not stated)	8%	.	6	-66*
Cc1ccccc1C(c1ncccc1C)N(C)C(=O)C1CCN(CCOc2ccc(Cl)cc2Cl)CC1 (configuration not stated)	.	.	20	-21
Cn1c(=O)n(CC(=O)NC2CCCCC2)c(=O)c2ccccc21	10%	9%	-7	-59*
